# Bioassay records deposited in PubChem BioAssay by several laboratories.
# Shown are actives, neighbours in structure and some others; about 2.5% of the full set was active somewhere.
# V-ATPase pHluor: regulators of yeast V-ATPase proton pumping, primary screen, pHLuorin cytosolic pH fluorescence | S. cerevisiae | response, % at 10 µM | 0.37% of 350,000 active | AID 504577, 2011; in the data active means response mostly above about 7.3%, no sharp cut-off; inactive means mostly below about 5.4%; further: actives read high
# ATG4B inh: ATG4B protease inhibitors, primary screen, biochemical, fluorescence, uHTS | Cysteine protease ATG4B (Homo sapiens), Q9Y4P1 | ATG4B cleavage of LC3-PLA2, NBD-HPC fluorescence, 1 h | inhibition, % at 8.33 µM | 0.51% of 340,000 active | AID 504462, 2011; in the data active means inhibition above about 40%
# Target sequence (Q9Y4P1 whole entry, looked up): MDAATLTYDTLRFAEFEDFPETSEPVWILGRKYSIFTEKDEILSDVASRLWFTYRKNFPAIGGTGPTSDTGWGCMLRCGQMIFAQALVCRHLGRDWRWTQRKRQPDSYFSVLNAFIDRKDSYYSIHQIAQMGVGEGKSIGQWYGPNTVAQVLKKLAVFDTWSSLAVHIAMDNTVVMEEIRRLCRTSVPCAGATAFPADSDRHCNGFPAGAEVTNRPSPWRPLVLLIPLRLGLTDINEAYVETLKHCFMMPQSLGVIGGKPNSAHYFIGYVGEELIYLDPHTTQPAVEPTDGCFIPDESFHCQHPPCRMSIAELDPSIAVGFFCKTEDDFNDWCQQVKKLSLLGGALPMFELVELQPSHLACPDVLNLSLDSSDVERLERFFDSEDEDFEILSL
# Efflux pump mplx: inhibitors of Candida efflux pumps in yeast, primary screen, S. cerevisiae, Nile Red, multiplex | AID 485275, 2010 | S. cerevisiae Candida pump triplex | 0.44% of 330,000 active | inhibition, % at 10 µM;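 active means plate passing quality check with inhibition over a set limit, or well fluorescence over plate mean plus 4 SD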;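 further: Nile Red retained in pooled yeast measured as flow cytometry median fluorescence; 0% = buffer negative control and 100% = Enniatin B positive control; higher means more Nile Red kept so more efflux inhibition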
# AI-2 QS modul: Vibrio harveyi AI-2 quorum sensing modulators, primary screen, JMH597 strain, luminescence/OD600 ratio. 0.4% of 300,000 active. Vibrio harveyi JMH597 AI-2 luminescence/OD600 ratio, 9 h; hits give low values; strain lacks LuxN and CqsS sensors; 0 = neutral-control median. AID 2094, 2009. activity change, % at 7.5 µM; in the data active means activity change below about -75%, passing the limit was not always enough;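 further: luminescence divided by OD600 gain over 9 h not by final OD600 alone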
# Mot1-301 SUMO: yeast Mot1-301 growth rescue at high temperature, primary screen, SUMOylation pathway inhibitor project, S. cerevisiae, ATP luminescence, 38.5C; S. cerevisiae Mot1-301 growth rescue; percent above DMSO median, 100 means doubled; growth rescue, % at 18.8 µM; 1% of 320,000 active; AID 2716, 2010;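 active means every valid replicate shows activation above 250% relative to neutral control wells; inactive means the rest, any valid replicate at or below 250%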;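 further: OY570 slx delta 5 strain wells were the positive control but not used for scaling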
# ATG4B conf: ATG4B protease inhibitors, retest, confirmation, biochemical, fluorescence, single concentration; AID 504757, 2011; shares compounds with ATG4B inh; inhibition, % at 8.33 µM; 92% of 320 active; ATG4B protease fluorescent substrate cleavage assay; in the data active means inhibition above about 39%
# PLA2 counter: PLA2 enzyme inhibition, counter-screen for ATG4B inhibitor project, biochemical, single concentration, uHTS hits. inhibition, % at 8.33 µM. AID 588402, 2011. purified PLA2, NBD-C6-HPC fluorescence, 45 min. 66% of 1,600 active. shares compounds with ATG4B inh; in the data active means inhibition above about 50%
# Target sequence (P04054 whole entry, looked up): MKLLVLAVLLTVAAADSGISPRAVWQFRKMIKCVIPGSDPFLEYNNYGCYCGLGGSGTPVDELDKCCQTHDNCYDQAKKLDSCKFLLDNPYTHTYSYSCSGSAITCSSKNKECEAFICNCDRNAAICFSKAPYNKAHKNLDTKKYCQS
# V-ATPase pH SP: yeast V-ATPase proton pumping modulators, confirmation, S. cerevisiae, pH-sensitive GFP, second cherry-pick | 2% of 980 active | AID 602197, 2012 | shares compounds with V-ATPase pHluor | S. cerevisiae pHLuorin cytosolic pH, V-ATPase proton transport | response, % at 10 µM; in the data active means response above about 24%;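 further: plate controls were vehicle wells for no effect and positive control wells for full effect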
# * marks the source's active call; other numbers are inactive results; / = not tested or not shown.
SMILES,V-ATPase pHluor,ATG4B inh,Efflux pump mplx,AI-2 QS modul,Mot1-301 SUMO,V-ATPase pH SP,others
COc1ccc(CCN2C(=O)C3C4CC(C5C(C(N)=O)=NOC45)C3C2=O)cc1OC (configuration not stated),15*,11,0,11,-5,1,
Cc1ccsc1/C=N/NC(=O)c1nnn(-c2nonc2N)c1CN(C)c1ccccc1,-1,-10,0,22,2,/,
Cc1cc(=O)cc(C)n1-c1ccc(Cl)cc1,2,0,0,28,7,3,
CCC1CCCCN1C(=O)CSc1nc(N)cc(N)n1 (configuration not stated),2,3,0,9,4,/,
Cc1ccc2c(c1)=N/C(=N\c1[nH]c(O)c3ccccc13)N=2,-31,/,/,/,/,/,
Cc1ccccc1NC(=O)Cc1nnc(SCC(=O)NC2CCCCC2)n1C,2,-16,0,-3,15,/,
CC(C)(C)N(Cc1ccccc1)C(=O)COC(=O)CNS(=O)(=O)c1ccc2ccccc2c1,3,8,0,/,-3,/,
Cc1ccccc1/C(N)=N/OC(=O)N1c2ccccc2Sc2ccccc21,-3,54*,0,20,25,/,PLA2 counter=60*
Cc1ccc(C)c(OCCCC(=O)O)c1,0,-3,0,13,83,/,
Cc1cc(C)c(-c2noc(C(=O)OC(C)(C)C)c2C(=O)OC(C)(C)C)c(C)c1,-8,2,0,8,-5,/,
Cc1ccc(C2C(/C=C3/SC(=S)NC3=O)=C(c3cccs3)Oc3ccccc32)cc1 (configuration not stated),-5,57*,0,43,3,/,PLA2 counter=55*
O=C1NC(=O)/C(=C/c2ccccc2Oc2ccc(Cl)cc2)S1,3,48*,0,17,8,/,ATG4B conf=59*;PLA2 counter=27
CCc1ccccc1OCC(=O)Nc1cccc(S(=O)(=O)NC2=NCCC2)c1,9.5*,-14,0,/,/,1,
Cc1ccsc1CN1CC(=O)N(c2c(C)cccc2C)C1=S,7.4*,85*,0,11,168,0,PLA2 counter=93*
Cc1ccccc1S(=O)(=O)Cc1ccc(C(=O)NCc2ccc(F)cc2)o1,-2,-6,0,2,14,/,
CCOc1ccc(S(=O)(=O)N=C(c2ccccc2)N2CCOCC2)cc1,-1,4,0,/,18,/,
COc1ccc(Nc2nc(-c3cccnc3)cs2)c(OC)c1,9.1*,1,0,-6,-4,3,
CC(C)(C)NC(=O)CSc1nc(-c2ccc(F)cc2)cs1,5,-1,0,14,-10,/,
CC(C)(C)C(=O)CSc1ncnc2sc3c(c12)CCC3,3,/,0,17,-1,/,PLA2 counter=21
Nc1ccc(C(=O)OCc2csc(-c3ccccc3)n2)cc1[N+](=O)[O-],10*,-8,0,15,-8,-7,
Cc1nc(NC(=O)c2ccccc2)sc1C1(C)CC(c2ccccc2F)=NO1 (configuration not stated),4,45*,0,26,5,/,PLA2 counter=64*
CSc1ccccc1C(=O)OCC(=O)NCCN1C(=O)CSC1=O,-1,-6,0,/,-18,/,
Cc1ccc(-c2nsc(SCC(=O)NCc3ccc4c(c3)OCO4)n2)cc1,2,-9,0,25,-6,/,
O=C(CN1CCc2ccccc2C1)Nc1ccccc1N1CCCCCC1,16*,15,0,26,18,-1,
COc1ccc(S(=O)(=O)N2CCC(NC(=O)c3cccnc3)CC2)cc1,-2,-11,0,13,-16,/,
SMILES,V-ATPase pHluor,ATG4B inh,Efflux pump mplx,AI-2 QS modul,Mot1-301 SUMO,V-ATPase pH SP,others
Cc1ccc(S(=O)(=O)Nc2ccccc2C=Nc2cccc(C)c2C)cc1,-2,57*,0,6,6,/,PLA2 counter=61*
Cc1nn(CC2CC2)c(=O)n1-c1ccc(Cl)cc1,-1,-3,0,6,18,1,
CC(C)c1[nH]nc2c1C(c1ccc(OC(=O)c3ccco3)cc1)C(C#N)=C(N)O2 (configuration not stated),2,83*,0,5,1,/,PLA2 counter=84*
CCOC(=O)c1c(C)nc2ccccc2c1C,-3,-11,0,13,-8,1,
COC(=O)c1ccccc1S(=O)(=O)N(Cc1cc2ccc(OC)cc2[nH]c1=O)CC1CCCO1 (configuration not stated),-1,1,0,-6,-19,/,
Cc1ccc(C(=O)NCC(=O)N2CCN(c3ccccc3O)CC2)s1,4,/,/,/,/,/,
COc1ccc(CN2C(=O)c3ccccc3C2C(=O)NC2CCCC2)c(OC)c1 (configuration not stated),9.8*,1,0,29,-30,1,
CCCC(=O)Nc1ccc(C(=O)Nc2cccc(OC)c2)cc1,9.7*,-12,0,11,4,3,
O=C(CCCC(=O)N(c1ccc(F)cc1)C(C(=O)NC1CCCC1)c1ccc(O)cc1)Nc1ccccn1 (configuration not stated),11*,-8,0,0,-10,1,
CCN1CCSc2ccc(C(=O)NCc3ccccc3C)cc21,2,44*,0,33,19,/,PLA2 counter=59*
CCOC(=O)c1nc2ccccc2c(C)c1C,4,27,0,-1,-7,2,
O=c1[nH][nH]c(-c2ccccc2O)c1C(C[N+](=O)[O-])c1cccc(Cl)c1 (configuration not stated),-2,-8,0,21,52,/,
CCOC(=O)C(=O)N=Nc1c(O)[nH]c2ccccc12,-2,3,0,-12,11,1,
C=CCn1c(SCC(O)Cn2c3ccccc3c3ccccc32)nnc1-c1ccco1 (configuration not stated),1,46*,0,8,-22,/,PLA2 counter=48
COC(=O)c1cc(S(=O)(=O)NCC2CCN(CCc3cccs3)CC2)cn1C,5,-2,0,8,72,/,
